Potency and affinity values are given separately. Values without a mark were called inactive. No rule for the calls is given here.
Molecular target: CAAX prenyl protease 2 (Homo sapiens) (UniProt Q9Y256)
Assay: human Rce1 protease inhibitors, dose response, biochemical, yeast membranes, quenched-peptide fluorescence, cherry-pick (AID 588849)
Details: yeast membrane fractions expressing human Rce1, quenched-peptide fluorescence, 4 h; series mostly up to 10 µM; activity change, negative = inhibition: at the top concentration

Sequence of CAAX prenyl protease 2 (Homo sapiens) (Q9Y256 whole entry, looked up): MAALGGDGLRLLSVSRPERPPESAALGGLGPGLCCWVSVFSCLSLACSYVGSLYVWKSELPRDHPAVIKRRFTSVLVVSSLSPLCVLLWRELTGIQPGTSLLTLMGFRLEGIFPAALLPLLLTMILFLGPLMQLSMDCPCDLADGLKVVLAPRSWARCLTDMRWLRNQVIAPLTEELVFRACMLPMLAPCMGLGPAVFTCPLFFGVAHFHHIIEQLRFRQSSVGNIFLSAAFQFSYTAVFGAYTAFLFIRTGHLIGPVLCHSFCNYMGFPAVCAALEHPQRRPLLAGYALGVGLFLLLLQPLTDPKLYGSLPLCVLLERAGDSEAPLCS

SMILES | activity change, negative = inhibition
COc1cc(-c2nc3ccccn3c2/N=C/c2ccccc2)ccc1O | -12.4%
COC(C[C@@H](O)C[C@H](O)[C@H](C)OCc1ccccc1)OC | 12.2%
CCOc1ccc(OCC)c(NC(=O)c2nnn(CC(=O)Nc3cc(C)cc(C)c3)c2N)c1 | -3.94%
O=C(CSc1n[nH]c(-c2ccc(S(=O)(=O)N3CCCCC3)cc2)n1)Nc1nccs1 | -21.8%
CCc1cc(=O)oc2c3c(cc(OCC(=O)NCCCC(=O)O)c12)OC(C)(C)CC3 | 58.4%
COc1ccc(-c2cc(C(F)(F)F)nc(SCC(=O)NCc3cnn(C)c3C)n2)cc1OC | -20.2%
Nc1nonc1-n1nnc(C(=O)N/N=C/c2cccc(Cl)c2)c1CSc1ccc(Cl)cc1 | -4.32%
O=S(=O)(CC(CN1CCOCC1)N1CCOCC1)c1ccccc1 (stereo not drawn) | 7.37%
O=C(Nc1cccc(-c2cn3ccccc3n2)c1)C1CC1 | -8.07%
O=C(CSc1nc2ccccc2s1)N1N=C(c2cccs2)CC1c1ccc(F)cc1 (stereo not drawn) | -15.8%
O=C(C1=C[C@@H](C2CC2)C[C@@H](OCc2ccc(CO)cc2)O1)N1CCN(Cc2ccccc2)CC1 | 3.16%
COCCNc1nc(N)c([N+](=O)[O-])c(N2CCCCCC2)n1 | 6.94%
COc1ccccc1-n1c(-c2ccccc2)c[nH]c1=S | -13.2%
Cc1cc(C)cc(N2CC(O)=C(c3nc4ccccc4c(=O)[nH]3)C2=N)c1 | -1.37%
COc1ccc(C(CNC(=O)COc2cc(C)c(Cl)c(C)c2)N2CCCCC2)cc1 (stereo not drawn) | -12.7%
NS(=O)(=O)c1ccc(NC(=O)/C=C/c2cn(-c3ccccc3)nc2-c2cccc(Cl)c2)cc1 | 0.326%
COC(C[C@H](O)C[C@H](O)[C@@H](C)OCc1ccccc1)OC | 6.23%
CCOC(=O)C[n+]1ccc2c([nH]c3ccccc32)c1C | 7.21%
COc1ccc(C)cc1NC(=O)CN1C(=O)COc2ccc(S(=O)(=O)N3CCOCC3)cc21 | -18.6%

SMILES | activity change, negative = inhibition
Cc1ccc(C(=O)N/C(=C/c2ccco2)C(=O)Nc2cccc(C(=O)O)c2)cc1 | 4.83%
Cc1ccc(NS(=O)(=O)c2ccc(NC(=O)N3CCCCC3)cc2)cc1 | 5.86%
COc1ccc(CN2CCN(C(c3ccc(F)cc3)c3ccc(F)cc3)CC2)c(OC)c1OC | -15.4%
CCOc1cccc(-c2c(C(=O)N/N=C/c3c(F)cccc3Cl)nnn2-c2nonc2N)c1 | 4.61%
O=C1CN(C(=O)NCC(=O)N2CCCC2)c2ccccc2N1 | -24.5%
O=C(Nc1ccc(F)cc1)Oc1ccccc1N1CCOCC1 | 14.8%
Cc1ccc(-c2cc(-c3ccccc3)c(C#N)c(Br)n2)cc1 | 3.27%
COc1cccc(C2CC(c3cccs3)=NN2C(=O)CSc2nc3c(cnn3-c3ccc(F)cc3)c(=O)[nH]2)c1OC (stereo not drawn) | -10.8%
Cc1cccc(NS(=O)(=O)c2ccc(C)c(C(=O)OCC(=O)Nc3cc(C)on3)c2)c1 | -6.78%
CC(C)c1c(C(=O)N/N=C/c2c[nH]c3ccccc23)nnn1-c1nonc1N | -12.2%
O=C(O)CCCC[C@@H]1SC[C@@H]2NC(=O)N[C@@H]21 | 26.2%
FC(F)(F)c1cc(Oc2ccccc2)ncc1-c1nnc(-c2ccccc2Cl)o1 | 3.97%
CCOC(=O)c1nnn2c1nc(N1CCOCC1)c1ccccc12 | 5.58%
Cc1cc(NC(=O)c2oc3ccccc3c2C)ccc1-n1cnnn1 | -14.9% [at 3.5 µM]
Cn1c(CCNS(=O)(=O)c2ccccc2)nnc1SCc1cccnc1 | -5.95%
COc1ccc(C(=O)/C=C/c2ccc(OC)cc2OC)c(O)c1 | -13%
Cc1nc(SC(C(=O)c2ccccc2)c2ccccc2)nc2ccccc12 (stereo not drawn) | -3.28%
COC(C/C=C/[C@H](O)[C@@H](C)OCc1ccccc1)OC | 15.6%
CN1CCN(C(=S)NC(=O)c2ccccc2Cl)CC1 | 0.21%
